Screening data as filed in PubChem BioAssay.
Wee1 stabilizer – human Wee1 degradation inhibition, primary screen. reporter increase, % at 5 µM. AID 1321. HeLa Luc-Wee1K328M stability, luciferase luminescence; 100% = proteasome inhibitor MG132 effect. 220,000 compounds, 1.2% hits;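 active means activation above the mean of all tested compounds plus 3 SD, set per screening run, cut at about 8.8% in these data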;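 further: cells exposed to compound for 20 h before luminescence read; 0% = DMSO alone and 100% = MG132 at 30 µM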
DAX1 inh-1 – inhibits human nuclear receptor DAX1. 340,000 compounds, 0.99% hits. HEK293 Gal4-DAX1 luciferase reporter, luminescence. inhibition, % at 6.75 µM. AID 504766;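 active means inhibition above the mean over all tested compounds plus 3 SD, cut at about 4.2% in these data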;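 further: 0% = DAX1-transfected cells with DMSO and 100% = empty-vector control cells with DMSO; inhibition shows as a rise in luminescence from relieved DAX1 repression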
DAX1 inh-2 – inhibitors of DAX1 repression of SF-1 activated StAR promoter. HEK293T StAR-luciferase reporter, SF-1/DAX-1 repression relief. inhibition, % at 6.8 µM. 370,000 compounds, 1.1% hits. AID 652010;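 active means inhibition above the mean over all tested compounds plus 3 SD, cut at about 3.6% in these data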;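 further: 0% = DAX-1 cells with DMSO and 100% = cells lacking DAX-1 with DMSO; higher inhibition means more luminescence from relief of DAX-1 repression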
hcDAF-12 act – activators of H. contortus DAF-12 nuclear receptor; HEK293 hcDAF-12 lit1-tk-luc reporter, luminescence; 0% DMSO, 100% Δ7-dafachronic acid; activation, % at 6.8 µM; 370,000 compounds, 1.4% hits;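 active means activation above the mean of all tested compounds plus 3 SD, cut at about 5.5% in these data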;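 further: 100% = response to 3 µM Δ7-dafachronic acid high control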
hgDAF12 agonist – agonists of H. glycines DAF-12 nuclear receptor; HEK293 GAL4-hgDAF12 UAS-luciferase reporter, agonist luminescence; normalized to butyrate control; activation, % at 6.8 µM; 370,000 compounds, 1.8% hits; AID 687014;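 active means activation above a cutoff set at the mean of all screened compounds plus 3 SD, cut at about 10% in these data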;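 further: 0% = DMSO wells and 100% = sodium butyrate wells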
ssDAF12 agonist – activates DAF-12 receptor from parasite S. stercoralis | HEK293 ssDAF-12/GRIP1 lit1-tk-luc reporter, luminescence; % of 3 µM dafachronic acid response | activation, % at 6.8 µM | 370,000 compounds, 1% hits | AID 652126;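 active means activation above the mean over all tested compounds plus 3 SD, cut at about 0.9% in these data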;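 further: 0% = DMSO-only wells and 100% = 3 µM delta7-dafachronic acid wells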
DAX1 inh confirm – NR0B1 (human) inhibition, confirmation | shares compounds with DAX1 inh-2 | HEK293T StAR-promoter luciferase reporter, SF-1/DAX-1 repression | inhibition, % at 6.8 µM | 2,400 compounds, 87% hits | AID 652134;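 active means inhibition above the average of every tested compound plus 3 SD, cut at about 3.8% in these data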;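 further: 0% = DAX-1 cells with DMSO and 100% = no DAX-1 control cells with DMSO; active compounds raise luminescence by relieving repression of the StAR reporter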
Target sequence (P51843 whole entry, looked up): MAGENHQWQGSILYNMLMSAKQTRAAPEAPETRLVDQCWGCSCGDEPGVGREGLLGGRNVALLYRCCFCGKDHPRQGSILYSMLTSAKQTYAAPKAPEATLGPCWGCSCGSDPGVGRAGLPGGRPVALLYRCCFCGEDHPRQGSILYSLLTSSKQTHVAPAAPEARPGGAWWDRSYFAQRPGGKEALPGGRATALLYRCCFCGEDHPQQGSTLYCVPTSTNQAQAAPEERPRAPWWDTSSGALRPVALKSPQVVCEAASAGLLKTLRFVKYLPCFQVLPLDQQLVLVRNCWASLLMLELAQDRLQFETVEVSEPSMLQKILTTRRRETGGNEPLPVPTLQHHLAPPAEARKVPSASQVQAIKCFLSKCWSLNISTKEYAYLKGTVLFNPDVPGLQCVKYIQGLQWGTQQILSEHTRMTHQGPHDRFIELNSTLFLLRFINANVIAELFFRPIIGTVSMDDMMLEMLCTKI
SF1 AF2mut Luc – counter-screen for DAX1 inhibitors: nonselective inhibitors with SF-1 AF2 mutant. shares compounds with DAX1 inh-2. HEK293 StAR-luciferase, luminescence. inhibition, % at 6.8 µM. 2,400 compounds, 78% hits;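 active means inhibition above the mean of all tested compounds plus 3 SD, cut at about 3% in these data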;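 further: 0% = DAX-1 transfected cells with DMSO and 100% = cells without DAX-1 with DMSO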
The depositor's hits bear a star; . = no result shown. Only some compounds are listed: those with a hit (about 4.6% of all), similar ones and a draw of the others.

SMILES	Wee1 stabilizer	DAX1 inh-1	DAX1 inh-2	hcDAF-12 act	hgDAF12 agonist	ssDAF12 agonist	DAX1 inh confirm	SF1 AF2mut Luc
CN(C)c1ccc(C=Nc2ccccc2C(N)=O)cc1	0	-3	5.8*	10*	10	1.9*	19*	9.1*
Cc1ccc(OCc2cc(C(=O)N3CC4C[C@@H]5CC3C[C@H](C4)C5)no2)cc1C	.	2	5.2*	5	11*	0	2	3.6*
Cc1cc(C)cc(C(=O)Nc2ccc(N3CCCC3)cc2)c1	8	1	4.5*	3	12*	0	13*	5.8*
CCNC(=O)C1(C)CCCN(C(=O)c2nc3ccccc3s2)C1 (configuration not stated)	.	.	0	-2	-1	-1	.	.
CC1CCCN(c2ccc3nc4ccccc4c(=O)n3n2)C1 (configuration not stated)	-3	-2	4.7*	4	11*	0	7.8*	3.5*
CN1CCN(c2ccc(NC(=O)c3ccc4ccccc4c3)cc2)CC1	.	0	8.2*	3	9	0	10*	0
O=C(Nc1ccc(CSc2ccccc2)cc1)c1ccco1	.	2	5.5*	3	13*	0	8.4*	5.5*
O=C(Nc1ccccc1)c1ccc(NCCc2ccccc2)c([N+](=O)[O-])c1	7	1	1	1	0	-1	.	.
N/C(=N\N=C\c1ccc2c(c1)OCO2)c1nonc1N	3	-2	6.2*	5.9*	8	0	18*	9.6*
c1ccc(CSc2nnc3ccc(-c4cccs4)nn23)nc1	2	1	0	1	4	-2	.	.
C=CCCC1(CCC)C(=O)/C(=C(\O)c2ccccc2)C(=O)C(CCC)=C1OC (configuration not stated)	.	.	1	-2	3	-2	.	.
Cc1ccc(CN2CCCCC(NC(=O)c3ccccc3C)C2=O)cc1 (configuration not stated)	.	.	-1	-2	1	-1	.	.
CN(C(=O)c1cc(COc2c(F)cccc2F)on1)C1CCOC1 (configuration not stated)	.	1	5.1*	3	5	-1	-1	2
Cc1cccn2c(=O)c3cc(C(=O)N4CC(C)CC(C)C4)sc3nc12 (configuration not stated)	.	3	1	4	2	0	.	.
COc1ccc2oc(C(=O)Nc3nnc(C)s3)c(C)c2c1	.	-1	10*	3	11*	0	16*	5.9*
O=C(NCCc1ccccc1)OCc1cn(Cc2c(F)cccc2F)nn1	.	.	0	-1	1	-2	.	.
COc1cc(Cl)c(C)cc1NC(=O)CN(C)C1CCS(=O)(=O)C1 (configuration not stated)	.	0	3	1	-3	-1	.	.
CN1CCN(c2ccc(NC(=O)c3ccc(Br)o3)cc2)CC1	.	1	6.2*	4	12*	0	8.3*	6.1*
O=C(CCS(=O)(=O)c1ccccc1)N1CCN(c2ccccc2)CC1	.	1	9.3*	5	5	-1	6.8*	3.7*
O=C(c1cc(COc2ccc(F)cc2Cl)on1)N1CC2C[C@@H]3CC1C[C@H](C2)C3	.	1	5.7*	3	13*	0	5.8*	2
OC[C@@H]1CN(Cc2ccncc2)C[C@H](n2cnc3c(N4CCCC4)ncnc32)O1	.	.	0	-2	0	-1	.	.
CCOC(=O)[C@]12CCCC=C1N(Cc1ccc3c(c1)OCO3)C(=O)[C@H](CC(=O)NCc1cccc3ccccc13)C2	.	.	6.2*	-1	3	-1	0	2
CC1CCN(C(=O)c2ccc(N3CCOCC3)c([N+](=O)[O-])c2)CC1	.	-1	1	-3	2	-1	.	.
Cc1ccn2c(Cc3ccccc3)c(-c3ccccc3)nc2c1	.	3	5.5*	4	11*	-1	2	2
CN(C(=O)c1cc2c(=O)n3ccccc3nc2n1C)C1CCCCC1	.	0	10*	2	9	0	12*	6.3*
SMILES	Wee1 stabilizer	DAX1 inh-1	DAX1 inh-2	hcDAF-12 act	hgDAF12 agonist	ssDAF12 agonist	DAX1 inh confirm	SF1 AF2mut Luc
COc1ccc(NC(=O)CSc2nnc3ccc(-c4cccnc4)nn23)cc1OC	.	1	-3	0	3	-1	.	.
Cc1[nH]c2ccc(C(=O)N3CCCCC3)cc2c1C	0	3	6.3*	2	11*	1	9.5*	3.6*
CC1(C(=O)NS(=O)(=O)c2cccc(F)c2)CCN1C(=O)Cc1cccs1 (configuration not stated)	.	.	0	0	1	-1	.	.
COCc1cn(-c2nc3ccccc3s2)nn1	.	.	3	3	8	0	.	.
CCOC(=O)N1CCC(n2c(SCC(=O)NCc3ccccc3)nc3ccccc3c2=O)CC1	-3	-2	-1	-1	-1	-2	.	.
Clc1ccc(/C=N/N2CCCCC2)cc1	2	0	0	-1	-1	-1	.	.
Nn1c(SCc2c(Cl)cccc2Cl)nnc1-c1n[nH]c2c1CCC2	.	.	0	-4	0	-1	.	.
OC(c1ccc(F)cc1)c1nc(/C=C/c2ccccc2)cs1 (configuration not stated)	.	.	3	3	7	-1	.	.
CC(C)C(OC(=O)C1=Cc2ccccc2OC1)C(=O)NCC1CCCO1 (configuration not stated)	.	1	5.0*	4	15*	0	2	5.2*
COC(=O)[C@H](C(C)C)N1Cc2nnn(Cc3ccccc3)c2-c2cc(F)ccc2S1(=O)=O	.	.	0	-1	2	-2	.	.
Cc1ccc(NC(=O)CSc2ccc(S(=O)(=O)N3CCCC3)cn2)cc1F	.	1	5.9*	-1	-2	-1	-5	0
CC(C)=CCC[C@@]1(C(=O)O)[C@H]2CC=C(CO)[C@@H]1CC/C(C)=C/CC/C(C)=C/C2	.	.	-1	-3	-6	-1	.	.
CCOC(=O)C1(Cc2cccc(OC)c2)CCCN(C(=O)CCN2CCCO2)C1 (configuration not stated)	.	1	4.8*	3	11*	0	7.0*	5.8*
CCOC(=O)C1=CCN(S(=O)(=O)c2ccccc2C)C1c1ccc(Cl)cc1 (configuration not stated)	.	.	-3	-1	-4	-1	.	.
O=C(COC(=O)c1cc(=O)[nH]c2ccccc12)NCc1ccc(Cl)cc1	.	1	-1	1	1	-1	.	.
